Assay results from PubChem BioAssay AID765 (NMMLSC, 2007).
Active and inactive are the calls of the source. Cut-off read from the data, not from the text of the source: active = inhibition above about 31%; inactive = the rest.

What follows are compounds tested against N-formyl peptide receptor 2 (Homo sapiens) (UniProt P25090) (assay: FPRL1 fluorescent ligand binding inhibitors, cell-based, flow cytometry, single concentration (AID 765)). Conditions: FPRL1-expressing cells, active compounds read high; at 5.1 µM unless noted.
Sequence of N-formyl peptide receptor 2 (Homo sapiens) (P25090 whole entry, looked up): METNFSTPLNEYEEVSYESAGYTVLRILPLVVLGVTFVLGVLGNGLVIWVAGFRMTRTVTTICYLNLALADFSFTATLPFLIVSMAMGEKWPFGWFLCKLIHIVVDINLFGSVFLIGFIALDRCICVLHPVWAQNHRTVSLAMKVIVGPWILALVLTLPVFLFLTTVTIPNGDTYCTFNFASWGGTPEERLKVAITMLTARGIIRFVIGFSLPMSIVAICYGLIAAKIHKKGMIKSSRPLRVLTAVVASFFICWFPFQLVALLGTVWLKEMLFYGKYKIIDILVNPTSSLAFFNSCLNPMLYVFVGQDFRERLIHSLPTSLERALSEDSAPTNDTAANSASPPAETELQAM

inhibition, inactive:
O=C(c1ccccc1)N1CCN(c2nc(-c3ccccc3)c3ccccc3n2)CC1 -1.3% [at 5.6 µM]
Cc1ccc(-c2cc(C(F)F)nc(N3CCN(c4ccccc4)CC3)n2)cc1 21.3% [at 5.8 µM]
CCCC(=O)Nc1cccc(-c2cn3cccnc3n2)c1 -2.8% [at 7.9 µM]
COc1ccc(-c2cc(C#N)nc(N3CCN(c4ccccc4)CC3)n2)cc1 5.3% [at 6 µM]
Clc1ccccc1N1CCN(c2nc(-c3ccccc3)c3cc(Br)ccc3n2)CC1 5.1% [at 4.6 µM]
Fc1ccc(-c2cc(C(F)(F)F)nc(N3CCN(c4cccc(Cl)c4)CC3)n2)cc1 19.5%
CCCCOc1ccc(C(=O)Nc2cc(-c3cn4cccnc4n3)ccc2OC)cc1 1.7% [at 5.3 µM]
COc1ccc(-c2cn3cccnc3n2)cc1NC(=O)c1ccc(OC)c(OC)c1 -6% [at 5.5 µM]
O=C(O)/C=C/C(=O)N1CCN(c2nc(-c3ccccc3)c3ccccc3n2)CC1 6.6% [at 5.7 µM]
O=C(O)CC1(CC(=O)N2CCN(c3nc(-c4ccccc4Cl)c4cc(Br)ccc4n3)CC2)CCCC1 -5.2% [at 3.9 µM]
CC(C)(C)OC(=O)N1CCN(c2nc(-c3ccccc3)c3cc([N+](=O)[O-])ccc3n2)CC1 14.7%
COc1ccc(-c2cn3cccnc3n2)cc1NC(=O)c1cccc(C(F)(F)F)c1 3.7% [at 5.4 µM]
